Test results as given in PubChem BioAssay (EPA / NIEHS).
Some structures have more than one record in an assay (separate samples or runs), and their calls can disagree. Activity calls are given as the source filed them. How the source made its calls: active means hit-call score of the fitted dose curve at least 0.9, where 1 is the maximum; inactive means score below 0.9.

How the values were obtained:
[1] = BSK_3C_SRB: Viability Assessment in the BioMAP Diversity Plus: 3C Assay (AID 2283023); conditions: primary human endothelial cells (HUVEC);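 further: fitted both ways against DMSO so a hit may be signal rise or drop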
In short: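 Human umbilical vein endothelial cells in the 3C system, treated 24 h. Total protein measured by 0.1% sulforhodamine B staining after 10% TCA fixation, read at 560 nm; bidirectional fit versus DMSO.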

[2] = read-out: Matrix Metallopeptidase 1 (MMP1), MMP1 (gene 4312); assay: BSK_BE3C_MMP1: BioMAP Diversity Plus: BE3C Assay for Matrix Metallopeptidase 1 (MMP1) Biomarker Activity (AID 2283024); conditions: primary human bronchial epithelial cells; actives raise or lower the signal
In short: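 Human bronchial epithelial cells (BE3C system) exposed to compound for 24 h; MMP1 then quantified by ELISA. Activity was fitted in both directions relative to DMSO.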

[3] = BSK_3C_Vis: BioMAP Diversity Plus: 3C Assay for Morphology Visualization (AID 2283025); conditions: primary human endothelial cells (HUVEC);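 further: fitted both ways so gain or loss versus DMSO counts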;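 on AC50: light microscopy image of cell morphology used as background control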
In short: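 Chemicals were added to primary human umbilical vein endothelium, cells were incubated 24 h, and morphology was then visualized by light microscopy. Gain or loss of signal was fitted bidirectionally relative to DMSO.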

[4] = read-out: Pselectin, SELP (gene 6403); assay: BSK_4H_Pselectin: BioMAP Diversity Plus: 4H Assay for Pselectin Biomarker Activity (AID 2283026); conditions: primary human endothelial cells (HUVEC); actives raise or lower the signal
In short: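 ELISA read-out of P-selectin on human umbilical vein endothelium after 24 h of dosing. Values derive from bidirectional fitting relative to DMSO. Parallel SRB protein staining flagged overt cytotoxicity.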

[5] = BSK_4H_SRB: Viability Assessment in the BioMAP Diversity Plus: 4H Assay (AID 2283027); conditions: primary human endothelial cells (HUVEC);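 further: cells exposed to compound for 24 h before staining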;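 on AC50: curves fitted both ways versus DMSO so AC50 may be loss or gain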
In short: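 Human umbilical vein endothelial cells were dosed with chemical and, after 24 h, fixed with 10% TCA, stained with 0.1% sulforhodamine B, and read at 560 nm to give total protein as a cytotoxicity measure. Bidirectional fitting relative to DMSO control.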

[6] = BSK_BE3C_SRB: Viability Assessment in the BioMAP Diversity Plus: BE3C Assay (AID 2283028); conditions: primary human bronchial epithelial cells;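 on AC50: fitted both ways so AC50 may mark signal gain or loss versus DMSO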
In short: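 Human bronchial epithelial primary cells in confluent culture, 24 h after chemical dosing; total protein by 0.1% SRB staining after 10% TCA fixation, read at 560 nm. Bidirectional fitting versus DMSO baseline.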

[7] = read-out: Thrombomodulin, THBD (gene 7056); assay: BSK_3C_Thrombomodulin: BioMAP Diversity Plus: 3C Assay for Thrombomodulin Biomarker Activity (AID 2283029); conditions: primary human endothelial cells (HUVEC); actives raise or lower the signal
In short: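 Read-out is ELISA of thrombomodulin on human umbilical vein endothelium 24 h after chemical dosing. Gain or loss of signal is scored relative to DMSO. Overt cytotoxicity is checked in parallel cultures by sulforhodamine B staining.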

[8] = read-out: Urokinase-type plasminogen activator receptor (uPAR), PLAUR (gene 5329); assay: BSK_4H_uPAR: BioMAP Diversity Plus: 4H Assay for Urokinase-type plasminogen activator receptor (uPAR) Biomarker Activity (AID 2283030); conditions: primary human endothelial cells (HUVEC); actives raise or lower the signal
In short: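 Human umbilical vein endothelial cells in the 4H system, 24 h after chemical dosing. Cell-surface uPAR measured by ELISA, fitted in both directions versus DMSO; cytotoxicity checked by SRB total protein in parallel cultures.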

[9] = read-out: Vascular endothelial growth factor receptor 2 (Homo sapiens) (UniProt P35968); assay: BSK_4H_VEGFRII: BioMAP Diversity Plus: 4H Assay for Vascular endothelial growth factor receptor 2 (VEGFR2) Biomarker Activity (AID 2283031); conditions: primary human endothelial cells (HUVEC); actives raise or lower the signal;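 on AC50: cell-surface VEGFR2 protein level quantified by ELISA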
In short: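 Primary human umbilical vein endothelial cells (4H system), 24 h exposure; cell-surface VEGFR2 measured by ELISA. Bidirectional fitting versus DMSO; cytotoxicity checked in parallel by SRB total-protein staining.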

[10] = read-out: Human Leukocyte Antigen - DR isotype (HLADR), HLA-DRA (gene 3122); assay: BSK_BE3C_HLADR: BioMAP Diversity Plus: BE3C Assay for Human Leukocyte Antigen - DR isotype (HLADR) Biomarker Activity (AID 2283032); conditions: primary human bronchial epithelial cells; actives raise or lower the signal
In short: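 ELISA read-out of HLA-DR on human lung bronchial epithelial primary cells, measured 24 h post-dosing. Both increases and decreases were scored relative to DMSO vehicle.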

Measured: AC50

CC(C)=CC1C(C(=O)OCc2cccc(Oc3ccccc3)c2)C1(C)C (stereo not drawn)
active: [1] 26.7 µM | [3] 37.6 µM
inactive: all other assays above

O=C(O)COc1cc(Cl)c(Cl)cc1Cl
inactive: all assays above

O=c1oc2ccccc2c(O)c1C(CC(O)c1ccc(-c2ccc(Br)cc2)cc1)c1ccccc1 (stereo not drawn)
inactive: [7]
active: [1] 10.7 µM | [2] 9.43 µM | [4] 6.34 µM | [5] 12.7 µM | [6] 5.05 µM | [8] 6.9 µM | [9] 5.2 µM | [10] 5.4 µM

Nc1c(Oc2ccccc2)cc(O)c2c1C(=O)c1ccccc1C2=O
active: [2] 5.87 µM
not listed: [3]
inactive: all other assays above

CC(C)O.CC(C)O.OCCN(CCO)CCO.OCCN(CCO)CCO.[Ti]
inactive: all assays above

Cc1cc(Cl)ccc1OC(C)C(=O)O (stereo not drawn)
inactive: all assays above

C#CCOC(=O)/C=C(C)/C=C/CC(C)CCCC(C)C (stereo not drawn)
active: [1] 32.1 µM | [3] 39.8 µM | [4] 20 µM | [5] 33.2 µM | [9] 31.5 µM
inactive: all other assays above

Clc1cccc(Cl)c1
not listed: [3]
inactive: all other assays above

N#Cc1cccnc1
inactive: all assays above

O=C(Cc1ccccc1)OCCc1ccccc1
active: [4] 2.34 µM
inactive: [1] | [2] | [4] | [5] | [6] | [7] | [8] | [9] | [10]

O=C(N[C@H]1CN2CCC1CC2)c1ccc2c(c1)OCCO2
inactive: all assays above

CN(C)C(=S)S
active: [2] 13.2 µM | [10] 25.1 µM
not listed: [9]
inactive: all other assays above

CCOC(=O)CCN(SN(C)C(=O)Oc1cccc2c1OC(C)(C)C2)C(C)C
active: [3] 20 µM | [4] 23.2 µM
inactive: all other assays above

CCC(C)(C#N)N=NC(C)(C#N)CC (stereo not drawn)
inactive: all assays above

Cc1ccccc1OP(=O)(Oc1ccccc1)Oc1ccccc1
active: [1] 35.8 µM | [2] 6.66 µM | [3] 11.6 µM | [4] 20 µM | [5] 20 µM | [8] 32.2 µM | [9] 20 µM | [10] 11.5 µM
inactive: [6] | [7]

C[C@]12CC[C@@H](O)C[C@@H]1CC[C@@H]1[C@@H]2CC[C@]2(C)C(=O)CC[C@@H]12
inactive: all assays above

CC(C=O)Cc1ccc2c(c1)OCO2 (stereo not drawn)
not listed: [3]
inactive: all other assays above

O=[N+]([O-])c1cccc2ccccc12
inactive: all assays above

OC(Cc1ccccc1Cl)(Cn1cncn1)C1(Cl)CC1 (stereo not drawn)
inactive: all assays above

OCCN(CCO)CCO
inactive: all assays above

c1ccc2sc(SNC3CCCCC3)nc2c1
inactive: all assays above

CC1(C)[C@H](C(=O)O[C@H](C#N)c2cccc(Oc3ccccc3)c2)[C@@H]1/C=C(\Cl)C(F)(F)F
active: [2] 0.0142 µM | [10] 0.0141 µM
inactive: [1] | [2] | [4] | [5] | [6] | [7] | [8] | [9] | [10]

O=C(CCl)NCO
inactive: all assays above

O=C(O)C1(c2ccc3c(c2)OC[C@H](Cc2ccc(-c4ccccc4)cc2)[C@H]3O)CCCC1
active: [1] 28 µM | [2] 31.7 µM | [4] 27.1 µM | [5] 20 µM | [6] 26.2 µM | [10] 7.34 µM
inactive: [7] | [8] | [9]

C=CC(Cl)CCl (stereo not drawn)
not listed: [3]
inactive: all other assays above

[Cl][Sn]([c]1ccccc1)([c]1ccccc1)[c]1ccccc1
inactive: [9]
active: [1] 0.188 µM | [2] 0.36 µM | [3] 0.176 µM | [4] 0.0641 µM | [5] 0.192 µM | [6] 0.146 µM | [7] 5 µM | [8] 0.205 µM | [10] 0.0934 µM

N#CCCC(Br)(C#N)CBr (stereo not drawn)
active: [1] 5.06 µM | [2] 20 µM | [3] 5.04 µM | [4] 6.62 µM | [5] 6.36 µM | [6] 20 µM | [8] 8.75 µM | [9] 5.39 µM | [10] 27.9 µM
inactive: [7]

Cc1cc(C(C)(C)c2ccc(O)c(C)c2)ccc1O
inactive: [2] | [6] | [7] | [9]
active: [1] 17 µM | [4] 17.7 µM | [5] 14.3 µM | [8] 15.3 µM | [10] 10 µM

Nc1ccc(N)cc1
active: [3] 19.9 µM
inactive: all other assays above

CC(C)N(C(=O)CCl)c1ccccc1
inactive: [2] | [7] | [9]
active: [1] 20 µM | [3] 14.5 µM | [4] 16.8 µM | [5] 24.5 µM | [6] 29.9 µM | [8] 35.1 µM | [10] 20 µM

Cc1cccc(OP(=O)(Oc2cccc(C)c2)Oc2cccc(C)c2)c1
active: [7] 0.14 µM
inactive: all other assays above

CCCCCCCCCCCCc1cccc(S(=O)(=O)O)c1
active: [2] 28.8 µM | [6] 26.9 µM | [10] 17.6 µM
inactive: all other assays above
